Counter-ions that a name gives are not always drawn.
Test system: HL-1
Experiment: relative cell viability (CellTiter-Glo) vs DMSO control (% of DMSO control); higher = more viable cells
Method in brief: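 In 384-well plates, 1000 HL-1 mouse atrial cardiomyocytes per well were plated with compounds at 40, 200, 1000 or 5000 nM in 0.01% DMSO. Hypoxia at 1% O2 for 48 h began one day later and was followed by 24 h of reoxygenation, with parallel plates held in normoxia. CellTiter-Glo luminescence gave cell viability relative to vehicle-treated control cells.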

[1] = oxygen condition: hypoxia 48 h (1% O2) + reoxygenation 24 h, 40 nM
[2] = oxygen condition: hypoxia 48 h (1% O2) + reoxygenation 24 h, 200 nM
[3] = oxygen condition: hypoxia 48 h (1% O2) + reoxygenation 24 h, 1000 nM
[4] = oxygen condition: hypoxia 48 h (1% O2) + reoxygenation 24 h, 5000 nM
[5] = oxygen condition: normoxia 72 h, 40 nM
[6] = oxygen condition: normoxia 72 h, 200 nM
[7] = oxygen condition: normoxia 72 h, 1000 nM
[8] = oxygen condition: normoxia 72 h, 5000 nM

Row | Compound | relative cell viability [1] | relative cell viability [2] | relative cell viability [3] | relative cell viability [4] | relative cell viability [5] | relative cell viability [6] | relative cell viability [7] | relative cell viability [8]
1 | C=C(c1ccc(C(=O)O)cc1)c1cc2c(cc1C)C(C)(C)CCC2(C)C [Bexarotene] | 103 | 102 | 109 | 107 | 106 | 107 | 107 | 95.4
2 | OCC(CO)N[C@H]1C[C@](O)(CO)[C@@H](O)[C@H](O)[C@H]1O [Voglibose] | 109 | 117 | 113 | 113 | 105 | 114 | 116 | 115
3 | CCCCC1C(=O)N(c2ccccc2)N(c2ccccc2)C1=O [Phenylbutazone] | 100 | 104 | 93.3 | 110 | 102 | 112 | 43.1 | 112
4 | COc1nc(N)nc2c1ncn2[C@@H]1O[C@H](CO)[C@@H](O)[C@@H]1O [Nelarabine] | 113 | 114 | 112 | 112 | 111 | 112 | 108 | 111
5 | CCOc1ccc2ccccc2c1C(=O)N[C@@H]1C(=O)N2[C@@H]1SC(C)(C)[C@@H]2C(=O)O [nafcillin sodium monohydrate] | 92.6 | 104 | 105 | 109 | 99.1 | 101 | 103 | 107
6 | CCOc1cc(CC(=O)N[C@@H](CC(C)C)c2ccccc2N2CCCCC2)ccc1C(=O)O [Repaglinide] | 84.4 | 97.2 | 109 | 109 | 67.6 | 110 | 114 | 115
7 | Nc1ccn([C@@H]2O[C@H](CO)[C@@H](O)[C@@H]2O)c(=O)n1 [Cytarabine] | 89.2 | 75.5 | 44.9 | 5.82 | 84.9 | 64.3 | 35.7 | 4.29
8 | N#CC[C@H](C1CCCC1)n1cc(-c2ncnc3[nH]ccc23)cn1 [Ruxolitinib] | 95.7 | 98.9 | 104 | 111 | 99.8 | 96.6 | 102 | 104
9 | Cc1cc2c(cc1S(N)(=O)=O)S(=O)(=O)CCC2 [Meticrane] | 101 | 101 | 105 | 103 | 102 | 104 | 102 | 112
10 | O=NN(CCCl)C(=O)NC1CCCCC1 [Lomustine] | 90.8 | 100 | 93.4 | 66.3 | 108 | 96.2 | 102 | 67
11 | CN1C2CCCC1CC(NC(=O)c1nn(C)c3ccccc13)C2 (stereo unspecified) [Granisetron HCl] | 103 | 102 | 106 | 101 | 101 | 102 | 105 | 102
12 | C#Cc1cccc(Nc2ncnc3cc(OCCOC)c(OCCOC)cc23)c1 [Erlotinib HCl] | 114 | 107 | 105 | 124 | 112 | 123 | 112 | 113
13 | O=C(O)c1cc(=O)c2ccccc2o1 [Chromocarb] | 103 | 105 | 109 | 110 | 111 | 103 | 107 | 115
14 | CCCCC1=NC2(CCCC2)C(=O)N1Cc1ccc(-c2ccccc2-c2nnn[nH]2)cc1 [Irbesartan] | 103 | 102 | 107 | 108 | 107 | 105 | 102 | 107
15 | O=C(O)/C=C/c1ccc(Cn2ccnc2)cc1 [Ozagrel] | 102 | 97.4 | 85.7 | 29.5 | 105 | 107 | 90 | 18
16 | CCN1CCC[C@H]1CNC(=O)c1cc(S(N)(=O)=O)ccc1OC [Levosulpiride] | 98 | 107 | 105 | 116 | 107 | 108 | 108 | 116
17 | CC(CN(C)C)CN1c2ccccc2CCc2ccccc21 (stereo unspecified) [Trimipramine Maleate] | 103 | 105 | 111 | 111 | 99.2 | 101 | 102 | 94.2
18 | NCCCC(O)(P(=O)(O)O)P(=O)(O)O [Alendronate] | 104 | 102 | 106 | 109 | 99.2 | 105 | 107 | 109
19 | O=C1[C@H](CC[C@H](O)c2ccc(F)cc2)[C@@H](c2ccc(O)cc2)N1c1ccc(F)cc1 [Ezetimibe] | 111 | 104 | 108 | 115 | 111 | 112 | 116 | 112
20 | NCCc1c[nH]cn1 [Histamine Phosphate] | 99.7 | 101 | 96.7 | 108 | 98.8 | 101 | 97.7 | 109
21 | NC(=O)c1cccnc1 [Nicotinamide] | 95.4 | 97.2 | 98.5 | 104 | 96.7 | 103 | 95.5 | 102
22 | COC(=O)C1=C(C)NC(C)=C(C(=O)OCC(C)C)C1c1ccccc1[N+](=O)[O-] (stereo unspecified) [Nisoldipine] | 106 | 104 | 107 | 110 | 99.2 | 110 | 116 | 111
